Data as given in PubChem BioAssay.
Calls of active or inactive are those of the source.

Legend:
[1] = A549 cell viability effects, profiling panel, calcein-AM fluorescence, 48 h, basal (AID 1162); conditions: higher = more signal
[2] = adipocyte viability effects, profiling panel, cell-based, 3T3-L1 adipocytes, calcein-AM fluorescence, 48 h, basal (AID 1163); conditions: 3T3-L1 adipocytes viability, higher = more signal
[3] = HepG2 cell viability effects, profiling panel, calcein-AM fluorescence, 48 h, basal (AID 1164); conditions: higher = more signal
[4] = MM1S cell viability effects, profiling panel, calcein-AM fluorescence, 48 h, basal (AID 1165); conditions: higher = more signal;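 further: viability of MM1S multiple myeloma cells under basal unstimulated conditions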
[5] = basal RPMI8226 viability, no added stimulus, profiling panel, cell-based, calcein-AM fluorescence, 48 h, PK04 Diversity Set (AID 1166); conditions: RPMI8226 myeloma viability, higher = more signal;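 further: cells grown under basal conditions without added stimulus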
[6] = basal HepG2 mitochondrial membrane potential changes, profiling panel, cell-based, JC-1 fluorescence, 24 h, 100 nL compound (AID 1167); conditions: higher = more signal
[7] = basal 3T3-L1 adipocyte mitochondrial potential changes, profiling panel, cell-based, JC-1 fluorescence, 3T3-L1 adipocytes, 24 h, 100 nL compound (AID 1168); conditions: JC-1 mitochondrial fluorescence, higher = more signal, called active from +8 up or from −8 down
[8] = basal RPMI8226 mitochondrial membrane potential changes, profiling panel, cell-based, JC-1 fluorescence, 24 h, 100 nL compound (AID 1169); conditions: RPMI8226 myeloma, JC-1 mitochondrial potential fluorescence, higher = more signal
[9] = basal MM1S mitochondrial membrane potential changes, profiling panel, cell-based, JC-1 fluorescence, 24 h, 100 nL compound (AID 1170); conditions: higher = more signal
[10] = A549 lung cancer cell viability effects, profiling panel, resazurin fluorescence, 24 h, PK04 Diversity Set (AID 1171); conditions: higher = more signal, called active from +8 up or from −8 down
Further: test concentration not given here.

| Compound | z-score [1] | z-score [2] | z-score [3] | z-score [4] | z-score [5] | z-score [6] | z-score [7] | z-score [8] | z-score [9] | z-score [10] |
| --- | --- | --- | --- | --- | --- | --- | --- | --- | --- | --- |
| C[N+](C)(C)CCCCNC(=O)[C@@H]1C[C@@H]2C(=O)N[C@@H](Cc3ccccc3)C(=O)N2[C@@H]1c1cccc(OCCO)c1 | 1.49 | -0.764 | 0.215 | 0.367 | 0.0971 | 1.58 | 0.924 (inactive) | 0.219 | -0.493 | -0.337 (inactive) |
| COc1ccccc1CN1C(=O)c2ccccc2[C@@]2(Cc3ccccc3N(CC(C)C)C2=O)[C@@H]1c1ccc(CO)cc1 | 0.211 | 0.444 | -0.385 | -0.481 | -0.0712 | -0.204 | 0.211 (inactive) | -0.887 | -0.0409 | -1.03 (inactive) |
| C=CC[C@@]1(C(=O)NCCN2CCOCC2)N=C(c2ccc(OCCCO)cc2)O[C@@H]1c1ccccc1N=[N+]=[N-] | 0.391 | -0.187 | 0.55 | -0.669 | -0.394 | 1.42 | 0.602 (inactive) | -0.244 | -0.322 | -0.0072 (inactive) |
| COCCOC(=O)N1C(=O)[C@@]2(c3cc(C#CCC(C(=O)OC)C(=O)OC)ccc31)[C@H](C(=O)N1CCN(c3ncccn3)CC1)[C@H]1C(=O)O[C@H](c3ccccc3)[C@H](c3ccccc3)N1[C@@H]2c1ccccc1OCCO | 0.0182 | 0.462 | -0.481 | -0.748 | 0.297 | 1.37 | 1.39 (inactive) | -0.182 | -1.2 | -0.174 (inactive) |
| CCOC(=O)C[C@H]1[C@H](OC(=O)c2ccccc2-c2ccccc2)[C@@H](NC(=O)CC(C)C)c2cc(OCCCO)ccc2N1C(=O)Cc1ccc(OC)cc1 | 0.412 | 0.417 | 0.612 | -1.52 | -0.884 | 1.4 | 0.652 (inactive) | -0.0827 | 0.32 | 1.34 (inactive) |
| COCCOC(=O)N1C(=O)[C@@]2(c3cc(C#CCC(C(=O)OC)C(=O)OC)ccc31)[C@H](c1ccccc1OCCO)N1[C@H](c3ccccc3)[C@H](c3ccccc3)OC(=O)[C@H]1[C@@H]2C(=O)N1CCN(c2ncccn2)CC1 | -0.0169 | 1.16 | 0.469 | -1.59 | -2.45 | 0.8 | 2.27 (inactive) | -0.78 | -0.522 | 0.934 (inactive) |
| CN1C(=O)C2C=CC(C(O)c3ccco3)N(Nc3ccccc3)C2C1=O (stereo not given) | -0.835 | -1.12 | -0.315 | -1.34 | -0.137 | -1.67 | -0.783 (inactive) | 0.819 | -0.101 | -0.579 (inactive) |
| CCC(CC)C(O)C1C=CC2C(=O)NC(=O)C2N1Nc1ccc(Cl)cc1Cl (stereo not given) | -1.36 | -0.326 | -0.751 | -1.38 | -0.82 | -2.18 | -0.446 (inactive) | -0.661 | -0.246 | -0.929 (inactive) |
| O=C1O[C@@H](c2ccccc2)[C@@H](c2ccccc2)N2[C@@H](c3ccccc3OCCO)[C@]3(C(=O)Nc4ccc(C#CC5=CCCCC5)cc43)[C@@H](C(=O)N3CCCCCCC3)[C@H]12 | -1.66 | 0.25 | 0.297 | -3.09 | -2.79 | 1.19 | -1.85 (inactive) | -0.715 | -1.75 | -0.312 (inactive) |
| COc1ccc([C@H]2OC[C@@H]3C[C@@H](Cc4ccccc4)C(=O)N32)cc1 | -0.706 | 0.0138 | 0.305 | -2.13 | 0.215 | -0.478 | -0.0784 (inactive) | 0.183 | -0.0676 | 0.194 (inactive) |
| COc1ccc(C#Cc2ccc3c(c2)[C@]2(C(=O)N3)[C@H](C(=O)NC[C@H](O)c3ccccc3)[C@H]3C(=O)O[C@H](c4ccccc4)[C@H](c4ccccc4)N3[C@@H]2c2ccc(O)cc2)cc1 | 0.0902 | -0.753 | -0.0809 | -3.27 | -4.13 | -1.93 | -0.523 (inactive) | -1.11 | -1.57 | -0.226 (inactive) |
| O=C1C[C@]2(c3ccc([N+](=O)[O-])cc3)C(=O)N(CC(F)(F)F)c3cc(CO)ccc3[C@H]2N1C1CCCCC1 | 1.81 | -0.677 | 0.203 | 0.0687 | 1 | 0.38 | 0.986 (inactive) | 0.247 | 1.9 | -0.745 (inactive) |
| COc1ccc(C#Cc2ccc3c(c2)[C@]2(C(=O)N3)[C@H](c3ccccc3OCCO)N3[C@H](c4ccccc4)[C@H](c4ccccc4)OC(=O)[C@H]3[C@@H]2C(=O)Nc2nc3ccccc3s2)cc1 | 0.855 | 0.453 | -0.543 | -2.43 | -2.65 | -3.4 | 2.29 (inactive) | -0.631 | -1.28 | -2.07 (inactive) |
| [N-]=[N+]=Nc1ccccc1[C@H]1OC(c2ccc(OCCCO)cc2)=N[C@@]1(CCS(=O)(=O)c1ccccc1)C(N)=O | 0.0833 | 0.733 | 0.0844 | -0.57 | 0.0418 | -0.93 | -0.235 (inactive) | -1.07 | 0.296 | 0.985 (inactive) |
| COC(=O)[C@@]1(Cc2ccc(OC)cc2)[C@H]2c3cc(C(=O)N(C)C)n(Cc4ccc(S(C)(=O)=O)cc4)c3C[C@H]2CN1C(=O)c1ccccc1 | 2.88 | 0.449 | 1.13 | 0.636 | 1.51 | 3.14 | -0.572 (inactive) | 0.484 | -1.11 | 0.0073 (inactive) |
| CN1C(=O)C2C=CC(C(O)c3ccc([N+](=O)[O-])cc3)N(N3CCCCC3)C2C1=O (stereo not given) | -0.234 | -0.69 | -0.384 | -0.324 | -0.721 | -1.24 | -0.927 (inactive) | 0.0849 | 0.134 | -0.197 (inactive) |

| Compound | z-score [1] | z-score [2] | z-score [3] | z-score [4] | z-score [5] | z-score [6] | z-score [7] | z-score [8] | z-score [9] | z-score [10] |
| --- | --- | --- | --- | --- | --- | --- | --- | --- | --- | --- |
| COC(=O)[C@@]1(Cc2ccc(OC)cc2)[C@H]2c3cc(C(=O)N4CCCC4)n(Cc4ccc(O)c(OC)c4)c3C[C@H]2CN1C(=O)c1ccccc1 | -0.226 | 0.174 | 0.321 | 0.11 | -0.243 | 2.27 | -0.183 (inactive) | -0.221 | -0.933 | -1.47 (inactive) |
| CCCC[C@@H]1C[C@H]1[C@@H](NC(=O)c1ccco1)c1ccc(-c2ccccc2)cc1 | -0.359 | 0.222 | -1.05 | -0.15 | -1.03 | -1.07 | -0.168 (inactive) | -0.0532 | 0.0163 | -1.04 (inactive) |
| C=C(COC)/C(=C/C[C@H](OC(C)=O)c1ccc(CO)o1)c1cc(C(=O)OC)ccc1OC | -0.588 | 0.635 | -0.603 | -0.659 | -0.0381 | -0.527 | -0.29 (inactive) | -0.0437 | 0.000891 | -0.369 (inactive) |
| O=C1OCCC/C=C\[C@H]2OC34C=CCN(Cc5ccccc5)C(=O)[C@H]3N(CCCO)C(=O)[C@@H]4C12 (stereo not given in full) | -0.0592 | -0.0687 | 0.556 | 1.58 | 0.438 | 0.315 | 0.478 (inactive) | 0.0319 | 1.44 | 0.0483 (inactive) |
| C=CCOC(=O)[C@@H]1[C@H]2C(=O)O[C@H](c3ccccc3)[C@H](c3ccccc3)N2[C@H](c2ccc(OCCOC(=O)[C@H]3C[C@H]4C(=O)N5CCC[C@H]5C(=O)N4[C@H]3c3ccc(O)cc3)cc2)[C@@]12C(=O)Nc1ccc(I)cc12 | 0.0077 | 0.205 | -1.02 | -1.75 | -1.31 | -1.7 | 1.24 (inactive) | -0.81 | -1.27 | -0.685 (inactive) |
| [N-]=[N+]=NCc1ccccc1[C@@H]1OC(c2ccc(OCCCO)cc2)=N[C@]1(Cc1ccccc1)C(N)=O | 0.88 | 1.5 | 0.493 | -0.527 | -1.63 | 1.49 | -0.534 (inactive) | -0.75 | -1.1 | 0.479 (inactive) |
| C=C(CCCC)/C(=C/C[C@H](OC(=O)c1ccncc1)c1ccccc1OCCO)c1cnc2ccccc2c1 | 0.0262 | 0.091 | 0.0722 | -3.3 | -2.97 | 0.943 | -0.424 (inactive) | -0.716 | -0.705 | 0.89 (inactive) |
| COCCOC(=O)N1C(=O)[C@@]2(c3cc(C#CC4(O)CCCCCC4)ccc31)[C@H](c1ccccc1OCCO)N1[C@H](c3ccccc3)[C@H](c3ccccc3)OC(=O)[C@H]1[C@@H]2C(=O)N1CCN(c2ncccn2)CC1 | -0.244 | -0.464 | 1.4 | -0.404 | -1.14 | 0.673 | 1.86 (inactive) | -0.965 | -1.05 | -0.461 (inactive) |
| CC(C)C(CO)N1C(=O)[C@@H]2C3C(=O)OCCC/C=C\[C@H]3OC23C=CCN(CCN2CCOCC2)C(=O)[C@@H]13 (stereo not given in full) | 1.12 | -0.453 | -0.66 | 0.171 | -0.378 | -0.936 | -0.173 (inactive) | -0.759 | -0.359 | -0.702 (inactive) |
| CN(C)CCCCCCNC(=O)[C@@H]1C[C@@H]2C(=O)N[C@@H](Cc3ccccc3)C(=O)N2[C@@H]1c1ccc(O)cc1 | -0.58 | 0.502 | -0.948 | -1.45 | -0.571 | -1.15 | -1.42 (inactive) | -0.00023 | 0.0429 | -1.03 (inactive) |
| CO[C@H]1O[C@H](CO)[C@@H](OC(=O)Nc2cccc(F)c2)[C@H](OC(=O)Nc2ccccc2)[C@@H]1OC(=O)Nc1ccccc1 | -1.61 | 0.18 | -2.08 | -3.43 | -4.24 | -0.702 | -1.66 (inactive) | -1.22 | -1.07 | -3.16 (inactive) |
| CCS[C@H]1[C@@H](C(=O)O)[C@H](c2ccc(C)cc2)N(S(=O)(=O)c2ccc(C)cc2)[C@@H]1CC | -0.408 | -0.507 | 1.36 | 0.412 | 0.458 | 0.922 | 0.337 (inactive) | 0.551 | -1.88 | -0.545 (inactive) |
| CC(C)N1C(=O)c2ccccc2[C@](C)(C(=O)NCCN2CCOCC2)[C@@H]1c1ccc(CO)cc1 | -0.291 | -0.748 | 0.458 | -1.69 | 0.0409 | 0.916 | -0.537 (inactive) | 1 | -0.0545 | 0.0569 (inactive) |
| COc1ccc(CCNC(=O)[C@@H]2c3ccccc3C(=O)N(Cc3ccccc3Cl)[C@H]2c2ccc(CO)cc2)cc1 | 1.37 | 0.789 | 0.332 | -0.897 | -0.474 | 1.64 | 0.716 (inactive) | -0.0929 | 1.42 | 1.22 (inactive) |
| [N-]=[N+]=NCc1ccccc1[C@@H]1OC(c2ccc(OCCCO)cc2)=N[C@]1(Cc1ccccc1)C(=O)NCC(O)CO (stereo not given in full) | 0.939 | -1.16 | 0.78 | -1.07 | -0.596 | -0.474 | -0.672 (inactive) | -0.596 | -0.471 | 0.424 (inactive) |
